Reference: PubChem BioAssay (NCATS)
Records with an inconclusive call do not appear. Activity calls are given as the source filed them. Calls come from the whole dose curve; as a rule, active = well fitted curve in the direction sought with a large enough effect; inconclusive = small, poorly fitted or top-dose-only effect, or another doubt; inactive = no such curve, though single readings can be large; an effect the other way counts as inactive or inconclusive.

Tests used:
[1] = qHTS to identify inhibitors of the type 1 interferon - major histocompatibility complex class I in skeletal muscle: primary screen against the NCATS LOPAC collection (AID 1347405);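 note: human myoblasts with HiBiT tag on endogenous HLA-B stimulated by IFN-beta; lytic HiBiT luminescence reporting HLA-B protein level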
Summary of the method: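 First, engineered myoblasts carrying HLA-B-HiBiT were seeded in medium lacking dexamethasone with 4 ng/ml IFN-beta. After 1 hr, compounds were pinned in (top 46 uM final, 7 points). After 24 hrs at 37 C, luminescence was measured following 10 min lysis.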

[2] = qHTS for inhibitors of adenylyl cyclases using a fission yeast platform: a pilot screen against the NCATS LOPAC library (AID 1347410)
Summary of the method: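 Fission yeast qHTS: CHP2027 cells (AC9-GNAS-PDE4D2, fbp1-GFP), 5x10^6 cells/mL working density, EMM + His/Lys/Ura; LOPAC at up to 57 µM final; 18 h dark, 30C; GFP by laser cytometry. DPI positive control, DMSO vehicle.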

[3] = Validation qHTS assay for inhibitors of Activation Induced Cytidine Deaminase (AID): UDG Counterscreen signal (AID 1347427)
Summary of the method: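 Fluorescence at 560 nm excitation, 665 nm emission reports UDG signal after 250 mM NaOH (2x) addition and 30 min. Enzymes (AID 1 uM, UDG 2 U/mL, at 4/3x) preincubated 10 min with compound, then 4 h with 4x 250 nM DJC20/DJC23 substrate at room temperature.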

[4] = target: Single-stranded DNA cytosine deaminase (Homo sapiens) (UniProt Q9GZX7); assay: Validation qHTS assay for inhibitors of Activation Induced Cytidine Deaminase (AID): AID signal (AID 1347429)
Summary of the method: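 Steps: dispense AID with UDG; pin-transfer compound up to 114 uM final; add DJC20/DJC23 substrate and hold 4 hr at room temperature; add NaOH, hold 30 min; read FRET signal (540/590 nm).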

[5] = Primary qHTS for inhibitors of La Crosse Virus (LACV) - induced cell death in SH-SY5Y cells (AID 1508616);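 note: top concentration of the series differs between compounds; higher means more rescue of cells from virus-induced death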
Summary of the method: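 SH-SY5Y, 6000 cells/well; cpd via pin tool in DMSO; LACV 0.01 MOI; 6 d 37C 5% CO2; ATPLite, 5 min RT; luminescence normalized to ±virus DMSO controls.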

Measured: Potency

Sequence of Single-stranded DNA cytosine deaminase (Homo sapiens) (Q9GZX7 whole entry, looked up): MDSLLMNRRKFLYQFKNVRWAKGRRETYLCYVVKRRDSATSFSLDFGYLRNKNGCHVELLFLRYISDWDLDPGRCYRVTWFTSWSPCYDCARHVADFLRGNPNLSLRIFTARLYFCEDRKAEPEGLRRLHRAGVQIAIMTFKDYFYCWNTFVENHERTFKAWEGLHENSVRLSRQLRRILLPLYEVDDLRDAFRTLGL

Cn1cc(C(=O)OCC2CCN(CCNS(C)(=O)=O)CC2)c2ccccc21
inactive: all assays above

COC1(C2=NCCN2)COc2ccccc2O1 (stereo not given)
inactive: all assays above

CCC(=O)N1CCN(C(=O)c2ccccc2)CC1
inactive: all assays above

C=CCN1CCc2cc(O)c(O)cc2C(c2ccccc2)C1 (stereo not given)
inactive: all assays above

Fc1ccc(CN(C2=NCCN2)c2c(Cl)cccc2Cl)cc1
inactive: all assays above

N=C(N)SCCN
inactive: all assays above

CC(C)C[C@H](NC(=O)[C@H](O)[C@H](N)Cc1ccccc1)C(=O)O
inactive: all assays above

CC1CCN=C(N)S1 (stereo not given)
inactive: all assays above

CC1CNCCN1S(=O)(=O)c1cccc2cnccc12 (stereo not given)
inactive: all assays above

c1ccc(C2CN3CCSC3=N2)cc1 (stereo not given)
inactive: all assays above

CC(C)C[C@H](NC(=O)C1OC1C(=O)O)C(=O)NCCCCN=C(N)N (stereo not given in full)
inactive: all assays above

N[C@H](C(=O)O)[C@H]1C[C@@H]1C(=O)O
inactive: all assays above

CC1C(=O)N(C)C(=O)c2nc[nH]c21 (stereo not given)
inactive: all assays above
